Assay results published in ChEMBL document CHEMBL1961873, “Compounds: GSK PKIS; Assays: Nanosyn kinase panel” (2012).
Values joined by “and” are separate entries in the source; they are usually repeats but may differ in a detail not shown here. Identical values can stand only once.

Molecular target: SRSF protein kinase 3 (Homo sapiens) (UniProt Q9UPE1);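 also: values are mean inhibition of MSSK1 (alias of SRPK3)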
Settings: at 1 µM

Chain of SRSF protein kinase 3 (Homo sapiens) (Q9UPE1 whole entry): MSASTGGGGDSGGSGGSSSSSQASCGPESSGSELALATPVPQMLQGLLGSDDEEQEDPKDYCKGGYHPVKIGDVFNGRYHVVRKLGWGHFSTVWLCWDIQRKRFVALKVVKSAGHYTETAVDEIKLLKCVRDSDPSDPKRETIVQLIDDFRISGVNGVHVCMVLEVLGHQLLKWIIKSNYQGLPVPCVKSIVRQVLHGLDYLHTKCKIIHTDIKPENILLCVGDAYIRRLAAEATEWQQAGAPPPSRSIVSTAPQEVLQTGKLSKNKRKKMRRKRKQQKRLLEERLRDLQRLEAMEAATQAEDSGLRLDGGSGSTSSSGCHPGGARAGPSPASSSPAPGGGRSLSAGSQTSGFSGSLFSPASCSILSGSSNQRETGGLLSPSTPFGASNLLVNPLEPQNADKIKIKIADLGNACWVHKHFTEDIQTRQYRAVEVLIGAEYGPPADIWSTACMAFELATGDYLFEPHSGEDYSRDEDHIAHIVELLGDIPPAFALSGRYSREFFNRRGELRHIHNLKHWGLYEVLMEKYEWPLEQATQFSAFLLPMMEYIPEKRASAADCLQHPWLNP

Row | Compound | inhibition
1 | COC(=O)Nc1nc2ccc(Oc3ccc(NC(=O)Nc4cc(C(F)(F)F)ccc4F)cc3)cc2s1 | 9.68%
2 | COc1ccc(Nc2ncc(-c3ccccc3)o2)cc1OC | -2.17%
3 | NS(=O)(=O)c1cccc(N/C=C2\C(=O)Nc3ccccc32)c1 | 0.27%
4 | COc1cc(N2CCN(C(C)C)CC2)ccc1Nc1nc(Nc2cccc3ncccc23)c2cc[nH]c2n1 | 1.83%
5 | COc1cc(N2CCN(C(C)C)CC2)ccc1Nc1nc(Nc2cccc(F)c2C(=O)O)c2cc[nH]c2n1 | 3.96%
6 | CN1CCC(C(=O)Nc2n[nH]c3nc(-c4ccc(O)cc4)c(Br)cc23)CC1 | -0.76% and -0.97%
7 | O=C(O[C@H]1CN[C@H](C#Cc2cc3ncnc(Nc4ccc(OCc5cccc(F)c5)c(Cl)c4)c3s2)C1)N1CCOCC1 | -1.95%
8 | CN(C)CCNC(=O)Nc1ccc(N(C)c2ccnc(Nc3ccc(CS(C)(=O)=O)cc3)n2)cc1 | -2.85%
9 | NS(=O)(=O)c1ccc(N/N=C2\C(=O)Nc3ccc(C(=O)NCc4ccncc4)cc32)cc1 | 2.17%
10 | Fc1ccc(Nc2nccc(-c3c(-c4ccc(C(F)(F)F)cc4)nn4ncccc34)n2)cc1F | 0.08%
11 | CC1(C)CC(n2cnc(-c3ccc(F)cc3)c2-c2ccnc(N)n2)CC(C)(C)N1 | -1.33%
12 | Cc1c2ccc(N(C)c3ccnc(Nc4cccc(S(N)(=O)=O)c4)n3)cc2nn1C | -0.13%
13 | CN1CCC(n2cnc(-c3ccc(F)cc3)c2-c2ccnc(NCCO)n2)CC1 | 1.7%
14 | CS(=O)(=O)CCNCc1ccc(-c2ccc3ncnc(Nc4ccc(OCc5ccccc5)cc4)c3c2)o1 | 0.73%

Molecular target: Mitogen-activated protein kinase 14 (Homo sapiens) (UniProt Q16539);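 also: values are mean percent inhibition of p38α kinase from the GSK PKIS published kinase inhibitor set screen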
Settings: at 0.1 µM

Chain of Mitogen-activated protein kinase 14 (Homo sapiens) (Q16539 whole entry): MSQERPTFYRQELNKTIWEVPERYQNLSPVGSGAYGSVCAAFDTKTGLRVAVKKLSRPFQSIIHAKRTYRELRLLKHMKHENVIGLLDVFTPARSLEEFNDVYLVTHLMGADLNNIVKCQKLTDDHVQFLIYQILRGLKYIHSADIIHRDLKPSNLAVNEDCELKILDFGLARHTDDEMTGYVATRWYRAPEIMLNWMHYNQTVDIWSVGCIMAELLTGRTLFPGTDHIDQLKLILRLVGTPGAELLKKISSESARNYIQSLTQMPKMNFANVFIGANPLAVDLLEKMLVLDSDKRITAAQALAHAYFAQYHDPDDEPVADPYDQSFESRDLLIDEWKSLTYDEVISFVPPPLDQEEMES

Row | Compound | inhibition
15 | O=C(O[C@H]1CN[C@H](C#Cc2cc3ncnc(Nc4ccc5c(cnn5Cc5ccccc5)c4)c3s2)C1)N1CCOCC1 | 0.21%
16 | Cn1c(-c2nonc2N)nc2cnccc21 | 3.4%
17 | Nc1ncnc2occ(-c3ccc(NC(=O)Nc4cc(C(F)(F)F)ccc4F)cc3)c12 | 8.71% and -2.42%
18 | O=C(Nc1n[nH]c2nnc(-c3cccnc3)cc12)C1CC1 | -0.2%
19 | COc1ccc2ncn(-c3cc(O[C@H](C)c4ccccc4C(F)(F)F)c(C(N)=O)s3)c2c1 | -5.71%
20 | CCOc1ccc2c(-c3ccnc(Nc4cc(OC)cc(C(F)(F)F)c4)n3)cnn2n1 | 8.65%
21 | c1ccc(-c2n[nH]cc2-c2ccnc(-c3ccc(OCCn4ccnc4)cc3)c2)nc1 | 9.4%
22 | CCN1CCC(C(=O)Nc2n[nH]c3nnc(-c4cccc(F)c4F)cc23)CC1 | -0.33%
23 | Nc1nonc1-c1nc2cnccc2n1C1CC1 | 9.91% and 3.52%
24 | O=C1Nc2ccccc2/C1=C1\CCc2cc(O)ccc21 | 4.38%
25 | NC(=O)c1ccc2c(-c3ccnc(NCCCO)n3)c(-c3ccc(F)cc3)nn2c1 | 74.9%
26 | NS(=O)(=O)c1ccc(N/N=C2\C(=O)Nc3cccc(CCc4ccncc4)c32)cc1 | 1.13%
27 | FC(F)(F)CNc1nccc(-c2cnn3ncccc23)n1 | 6.27%
28 | COc1ccc(-c2nn3ncccc3c2-c2ccnc(Nc3ccc(F)c(F)c3)n2)cc1 | 33%
29 | c1cnn2ncc(-c3ccnc(NCCCN4CCOCC4)n3)c2c1 | 1.91%
30 | COc1cc(Nc2ncc(-c3ccccc3)o2)cc(OC)c1 | 6.3%
31 | CCS(=O)(=O)c1ccc(OC)c(Nc2ncc(-c3cccc(C(C)=O)c3)o2)c1 | 2.16%
32 | COC(=O)Nc1nc2ccc(Oc3ccc(NC(=O)Nc4cc(C(F)(F)F)ccc4F)cc3)cc2s1 | 18.9%
33 | COc1ccc(Nc2ncc(-c3ccccc3)o2)cc1OC | 4.31%
34 | NS(=O)(=O)c1cccc(N/C=C2\C(=O)Nc3ccccc32)c1 | 7.96%
35 | COc1cc(N2CCN(C(C)C)CC2)ccc1Nc1nc(Nc2cccc3ncccc23)c2cc[nH]c2n1 | 1.44%
36 | COc1cc(N2CCN(C(C)C)CC2)ccc1Nc1nc(Nc2cccc(F)c2C(=O)O)c2cc[nH]c2n1 | 6.33%
37 | CN1CCC(C(=O)Nc2n[nH]c3nc(-c4ccc(O)cc4)c(Br)cc23)CC1 | 1.69% and 4.12%
38 | O=C(O[C@H]1CN[C@H](C#Cc2cc3ncnc(Nc4ccc(OCc5cccc(F)c5)c(Cl)c4)c3s2)C1)N1CCOCC1 | 3.55%
39 | CN(C)CCNC(=O)Nc1ccc(N(C)c2ccnc(Nc3ccc(CS(C)(=O)=O)cc3)n2)cc1 | 2.66%
40 | NS(=O)(=O)c1ccc(N/N=C2\C(=O)Nc3ccc(C(=O)NCc4ccncc4)cc32)cc1 | 6.35%
41 | Fc1ccc(Nc2nccc(-c3c(-c4ccc(C(F)(F)F)cc4)nn4ncccc34)n2)cc1F | 1.53%
42 | CC1(C)CC(n2cnc(-c3ccc(F)cc3)c2-c2ccnc(N)n2)CC(C)(C)N1 | 64.5%
